# Experimental data taken from the supplement of paper PMC8728848.
# The entries come from a sample that favours the strongest signals as a whole.
# Legend:
# Test in all cases: glycan array binding signal (z-score within array); higher = stronger binding
# Conditions in all cases: glycan notation: IUPAC condensed, linker removed
# [1] = biological target: GlcNAc(b1-2)Man(a1-3)[GlcNAc(b1-2)Man(a1-6)]Man(b1-4)GlcNAc(b1-4)GlcNAc
# Method in brief: (§1)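 From the Consortium for Functional Glycomics database, 3228 arrays were curated, keeping only those whose protein sequence was available. Binding is given as a within-array Z-score averaged across arrays sharing a protein sequence and across linkers. Negative Z-scores can be read as non-binding.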
# [2] = biological target: GlcNAc(b1-2)[GlcNAc(b1-4)]Man(a1-3)[GlcNAc(b1-2)Man(a1-6)]Man(b1-4)GlcNAc(b1-4)GlcNAc
# Method in brief: as §1
# [3] = biological target: GlcNAc(b1-2)[GlcNAc(b1-6)]Man(a1-6)[GlcNAc(b1-2)Man(a1-3)]Man(b1-4)GlcNAc(b1-4)GlcNAc
# Method in brief: as §1
# [4] = biological target: GlcNAc(b1-2)[GlcNAc(b1-6)]Man(a1-6)[GlcNAc(b1-2)Man(a1-3)]Man(b1-4)GlcNAc(b1-4)[Fuc(a1-6)]GlcNAc
# Method in brief: as §1
# [5] = biological target: GlcNAc(b1-3)Gal(b1-4)GlcNAc(b1-2)[GlcNAc(b1-3)Gal(b1-4)GlcNAc(b1-6)]Man(a1-6)[GlcNAc(b1-3)Gal(b1-4)GlcNAc(b1-2)Man(a1-3)]Man(b1-4)GlcNAc(b1-4)GlcNAc
# Method in brief: as §1
# [6] = biological target: GlcNAc(b1-3)Gal(b1-4)GlcNAc(b1-6)[GlcNAc(b1-3)]Gal(b1-4)GlcNAc
# Method in brief: as §1
# [7] = biological target: GlcNAc(b1-3)GalNAc
# Method in brief: as §1
# [8] = biological target: GlcNAc(b1-6)GalNAc
# Method in brief: as §1
# [9] = biological target: Man(a1-2)Man(a1-3)[Man(a1-2)Man(a1-6)]Man(a1-6)[Man(a1-2)Man(a1-2)Man(a1-3)]Man(b1-4)GlcNAc(b1-4)GlcNAc
# Method in brief: as §1
# [10] = biological target: Man(a1-2)Man(a1-6)[Man(a1-3)]Man(a1-6)[Man(a1-2)Man(a1-2)Man(a1-3)]Man
# Method in brief: as §1
# [11] = biological target: Neu5Ac(a2-3)Gal(b1-3)GalNAc(b1-4)Gal(b1-4)Glc
# Method in brief: as §1
# [12] = biological target: Neu5Ac(a2-3)Gal(b1-3)GlcNAc(b1-3)Gal(b1-4)GlcNAc
# Method in brief: as §1
# [13] = biological target: Neu5Ac(a2-3)Gal(b1-3)[Fuc(a1-4)]GlcNAc
# Method in brief: as §1
# [14] = biological target: Neu5Ac(a2-3)Gal(b1-4)GlcNAc(b1-2)Man
# Method in brief: as §1
# [15] = biological target: Neu5Ac(a2-3)Gal(b1-4)GlcNAc(b1-3)Gal(b1-4)GlcNAc(b1-3)GalNAc
# Method in brief: as §1
# [16] = biological target: Neu5Ac(a2-3)Gal(b1-4)GlcNAc(b1-3)Gal(b1-4)GlcNAc(b1-6)[Gal(b1-3)]GalNAc
# Method in brief: as §1
# [17] = biological target: Neu5Ac(a2-3)Gal(b1-4)GlcNAc(b1-6)GalNAc
# Method in brief: as §1
# [18] = biological target: Neu5Ac(a2-3)Gal(b1-4)[Fuc(a1-3)]GlcNAc(b1-2)Man
# Method in brief: as §1
# [19] = biological target: Neu5Ac(a2-3)Gal(b1-4)[Fuc(a1-3)]GlcNAc(b1-3)Gal
# Method in brief: as §1
# [20] = biological target: Neu5Ac(a2-3)Gal(b1-4)[Fuc(a1-3)]GlcNAc(b1-3)Gal(b1-4)GlcNAc
# Method in brief: as §1
# [21] = biological target: Neu5Ac(a2-3)Gal6S(b1-4)[Fuc(a1-3)]GlcNAc
# Method in brief: as §1
# [22] = biological target: Neu5Ac(a2-6)Gal(b1-4)GlcNAc(b1-2)Man(a1-3)Man(b1-4)GlcNAc(b1-4)GlcNAc
# Method in brief: as §1
# [23] = biological target: Neu5Ac(a2-6)Gal(b1-4)GlcNAc(b1-2)Man(a1-3)[Neu5Ac(a2-3)Gal(b1-4)GlcNAc(b1-2)Man(a1-6)]Man(b1-4)GlcNAc(b1-4)GlcNAc
# Method in brief: as §1
# [24] = biological target: Neu5Ac(a2-6)Gal(b1-4)GlcNAc(b1-3)[Neu5Ac(a2-6)Gal(b1-4)GlcNAc(b1-6)]GalNAc
# Method in brief: as §1
# [25] = biological target: Neu5Ac9Ac(a2-3)Gal(b1-4)GlcNAc
# Method in brief: as §1
# [26] = biological target: Neu5Gc(a2-3)Gal(b1-3)GlcNAc
# Method in brief: as §1
# [27] = biological target: Neu5Gc(a2-3)Gal(b1-4)Glc
# Method in brief: as §1
binder,measurement,setting,value
"SSR1 (Sclerotium rolfsii), A0A0M3KL30 (protein) TYKITVRVYQTNPDAFFHPVEKTVWKYANGGTWTITDDQHVLTMGGSGTSGTLRFHADNGESFTATFGVHNYKRWCDIVTNLAADETGMVINQQYYSQKNREEARERQLSNYQVKNAKGRNFQIVYTEAEGNDLHANLIIG",glycan array binding signal (z-score),[1],5.28
same,glycan array binding signal (z-score),[2],3.04
same,glycan array binding signal (z-score),[3],3.93
same,glycan array binding signal (z-score),[4],3.66
same,glycan array binding signal (z-score),[5],1.32
same,glycan array binding signal (z-score),[6],0.953
same,glycan array binding signal (z-score),[7],0.954
same,glycan array binding signal (z-score),[8],1.03
same,glycan array binding signal (z-score),[9],-0.548
same,glycan array binding signal (z-score),[10],-0.348
same,glycan array binding signal (z-score),[11],-0.271
same,glycan array binding signal (z-score),[12],-0.343
same,glycan array binding signal (z-score),[13],-0.341
same,glycan array binding signal (z-score),[14],-0.313
same,glycan array binding signal (z-score),[15],0.407
same,glycan array binding signal (z-score),[16],1.06
same,glycan array binding signal (z-score),[17],-0.334
same,glycan array binding signal (z-score),[18],-0.374
same,glycan array binding signal (z-score),[19],-0.342
same,glycan array binding signal (z-score),[20],-0.324
same,glycan array binding signal (z-score),[21],-0.349
same,glycan array binding signal (z-score),[22],-0.341
same,glycan array binding signal (z-score),[23],-0.339
same,glycan array binding signal (z-score),[24],-0.297
same,glycan array binding signal (z-score),[25],-0.27
same,glycan array binding signal (z-score),[26],-0.329
same,glycan array binding signal (z-score),[27],-0.278
